Screening data from PubChem.
SNCA expr inhib: Primary qHTS assay for inhibitors of alpha-synuclein gene (SNCA) expression; Potency, µM (doses to about 57.2 µM), for the others: top-dose activity change, negative = inhibition, hits mostly inhibitors; HEK-293 SNCA-luciferase knock-in, luminescence, 24 h; hit rate 0.17% among 140,000; AID 1671194, 2021;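 further: potency means the concentration at half of the fitted maximal effect; plate controls were DMSO cells for no effect and cell-free wells for full effect; nearly all actives have a fitted effect of over 45% in size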
IP6K1 inh: Primary qHTS assay for small molecule inhibitors of Inositol hexaphosphate kinase 1 (IP6K1); Inositol hexakisphosphate kinase 1 (Homo sapiens), Q92551; IP6K1 kinase, ADP-Glo luminescence, 2 h; stronger effect = lower value; activity change, % (series mostly up to about 58 µM); hit rate 0.81% among 140,000; AID 1645851, 2021; in the data active means activity change below about -25%; further: on the % scale 0 is the no-effect control and ±100 the full control effect
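ADP-Glo luminescence measures ADP made by human IP6K1 during a 2 h RT reaction with ATP/IP6 (mix at 1.3 mM/130 uM); top library doses 57.5 and 19.1 uM final.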
KDM5B inh: Primary screen for KDM5B Histone Demethylases FDH-coupled qHTS; Lysine-specific demethylase 5B (Homo sapiens), Q9UGL1; KDM5B demethylase, FDH-coupled NADH fluorescence (FDH is formaldehyde dehydrogenase); Potency, µM (doses to about 57.7 µM), usual class: inhibitors; hit rate 2.6% among 220,000; AID 1347165, 2019; further: potency means the concentration at half of the fitted maximal effect; 0% is about no effect; nearly all actives have a fitted effect of over 70% in size
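qHTS format, multiple compound concentrations. Buffer 50 mM HEPES pH 7.5/0.01% Tween-20; 200 nM KDM5BΔAP final; 10 min compound preincubation; substrate-mix levels 12.5 µM peptide, 25 µM α-KG, 0.25 mM NAD⁺; 30 min RT; ΔRFU.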
HEK293 viab: GF-AFC viability counterscreen for inhibitors of alpha-synuclein gene (SNCA) expression. HEK-293-SNCA-luc viability, GF-AFC fluorescence, 24 h. Potency, µM (top dose mostly 57.1 µM), for inactives: at the top dose activity change, negative = cytotoxicity, usual class: cytotoxic. hit rate 0.12% among 150,000. AID 1671193, 2021;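 further: potency means the concentration at half of the fitted maximal effect; 0% = DMSO-treated cells and -100% = medium-only wells without cells; nearly all actives have a fitted effect of over 30% in size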
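Cytotoxicity counterscreen: after 24 h compound treatment of genome-edited SNCA-luciferase HEK-293 cells, live-cell protease substrate GF-AFC read by fluorescence after 30 min; activity scaled between DMSO (0%) and medium-only (-100%), curves Hill-fitted.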
IP6K1 conf: Confirmatory qHTS assay for small molecule inhibitors of Inositol hexaphosphate kinase 1 (IP6K1); shares compounds with IP6K1 inh; recombinant IP6K1 kinase, ADP-Glo luminescence, 2 h; Potency, µM (highest dose often 49 µM), without a hit: at the highest dose activity change, negative = inhibition, hits mostly inhibitors; hit rate 13% among 1,200; AID 1645852, 2021; further: potency means the concentration at half of the fitted maximal effect; on the % scale 0 is the no-effect control and ±100 the full control effect; nearly all actives have a fitted effect of over 65% in size
Starred values were filed as active, the others as inactive; i = inactive; ? = inconclusive; . = not tested or not shown; [ ] = dose if it differs, or a comment. An excerpt weighted towards active compounds, which were near 2.8% of everything screened. Unless noted, the call rests on the fitted dose curve; in most records, active means well fitted curve in the direction sought with a large enough effect; inconclusive means small, poorly fitted or top-dose-only effect, or another doubt; inactive means no such curve, though single readings can be large; an effect the other way counts as inactive or inconclusive.

SMILES | SNCA expr inhib | IP6K1 inh | KDM5B inh | HEK293 viab | IP6K1 conf
CCCCN(Cc1ccco1)C(=O)Cn1ncc2c([nH]c3ccccc32)c1=O | -20% | 17 | ? | -17% | .
COc1ccc(CN2CC3(CCN(C(=O)Cc4cccc(OC)c4)CC3)C2=O)cc1 | 11% | 14 | i | 3% | .
O=C(NCCc1ccccn1)c1ccnc(-c2nnc3ccc(Nc4ccccc4)nn23)c1 | -11%[87.6 µM] | -37* | ? | -5%[87.6 µM] | ?
Cc1cc(NC(=O)c2cccc(NC(=O)/C=C/CN(C)C)c2)ccc1Nc1nccc(-c2cccnc2)n1 | . | -34* | . | -31% | ?
Cn1cc(CNc2ccc(-c3nc(-c4cccc(C(F)(F)F)c4)no3)cn2)cn1 | 60% | -33* | ? | -14% | ?
Cc1nn(CC(=O)N2CCCCC2C)c(C)c1S(=O)(=O)NC(C)(C)C (configuration not stated) | . | . | i | . | .
COc1ccccc1-c1nc(C(=O)N2CCN(c3ncccn3)CC2)n2ccncc12 | 2% | 11 | ? | 7% | .
COc1ccc(-c2noc(CSc3nnc4ccccn34)n2)cc1 | . | . | i | . | .
CCc1noc(Cc2c(C)nn(-c3ccccc3)c2C)n1 | 29% | -28* | i | 0% | -15%
CCOC(=O)c1cccc(NC(=O)c2oc3c(c2C)-c2nn(CC)cc2CC3)c1 | 34% | -28* | ? | 3% | ?
Cc1ccc(C)c(N2CCN(c3ccc(NC(=O)c4cccs4)cc3C(=O)O)CC2)c1 | 20% | -33* | ? | 1% | ?
COCCNC(=O)N1CCc2c(sc3ncnc(N(C)C)c23)C1 | 6% | 5 | ? | -14% | .
Cn1nnnc1Sc1ncnc2scc(-c3ccc(Cl)cc3)c12 | . | . | . | . | 1%
O=C1[C@@H]2[C@@H](CCN2C(=O)NC2CCCCC2)N(Cc2cccs2)C(=O)N1c1cccc(F)c1 | -6% | 8 | i | 4% | .
CN[C@H](CC(C)C)C(=O)N[C@H]1C(=O)N[C@@H](CC(N)=O)C(=O)N[C@H]2C(=O)N[C@H]3C(=O)N[C@H](C(=O)N[C@H](C(=O)O)c4cc(O)cc(O)c4-c4cc3ccc4O)[C@H](O[C@H]3C[C@](C)(N)[C@@H](O)[C@H](C)O3)c3ccc(c(Cl)c3)Oc3cc2cc(c3O[C@@H]2O[C@H](CO)[C@@H](O)[C@H](O)[C@H]2O[C@H]2C[C@](C)(NCc3ccc(-c4ccc(Cl)cc4)cc3)[C@@H](O)[C@H](C)O2)Oc2ccc(cc2Cl)[C@H]1O | . | -32* | . | 10%[23.9 µM] | ?
CCc1cnc2c(c1SCCC(C)C)c(=O)n(C)c(=O)n2C | 0% | -28* | i | 5% | -18%
N#Cc1cccc(-c2cn3c(n2)N(C(=O)c2cnccn2)CCC3)c1 | 37% | 8 | ? | 1% | .
CCc1[nH]c2ccc(CNC(=O)C3CC(=O)Nc4ccccc43)cc2c1C (configuration not stated) | 23% | -4 | i | 2% | .
COc1ccc(-c2nc3c(c(SCC(=O)Nc4cccc(O)c4)n2)Cc2c(CO)cnc(C)c2O3)cc1 | -8% | -29* | ? | -22% | -3%
COc1ccc(C(=O)N2C[C@@H]3C[C@H](C2)c2ccc(NS(=O)(=O)c4cccc(C(F)(F)F)c4)c(=O)n2C3)cc1 | -1% | 3 | i | -15% | .
NC(=O)c1cc(-c2ccccc2F)cc2c1OCCN2Cc1cccnc1 | -17%[87.6 µM] | -25* | 35µM* | -21%[87.6 µM] | ?
Cc1noc([C@@H]2CN(C3CCCC3)C[C@H]2CO)n1 | -9% | -1 | i | 6% | .
COc1cccc(-c2ccnc3c(-c4ccccc4)c(C)nn23)c1 | 55% | 4 | i | -10% | .
CCCc1noc(-c2cccn3c(CNC(=O)Cc4ccccc4OC)nnc23)n1 | 7% | 8 | i | 1% | .
COc1cccc(-c2nc(NCc3cccnc3)ncc2C(=O)O)c1 | -16% | 11 | ? | 4% | .
SMILES | SNCA expr inhib | IP6K1 inh | KDM5B inh | HEK293 viab | IP6K1 conf
O=C(N[C@@H]1CCOC[C@H]1Oc1cccc(F)c1)c1cnc2ccccn2c1=O | 3% | -42* | 35µM* | 5% | -4%
O=C(c1ccc(F)cc1)N1CCC(Cc2nncn2-c2ccccc2)CC1 | -6% | 0 | ? | -7% | .
CN(C)c1ncc2c(n1)CCCC2NC(=O)CN1C(=O)NC(C)(C)C1=O (configuration not stated) | 18% | -7 | ? | -2% | .
COc1cccc(C(=O)N2CC(=O)Nc3ccc(C)cc3C2c2ccc(F)cc2)c1OC (configuration not stated) | 1% | -25* | i | -19% | -14%
CCn1ccc(C(=O)N2CCCCCCNC(=O)[C@@H]3CCCC[C@@H]32)n1 | -1% | -6 | ? | -1% | .
COc1ccc(CN2CCC[C@H]2c2nc(-c3ccc(N4CCC(C(N)=O)CC4)nc3)no2)c(O)c1 | 3% | 12 | i | 4% | .
FC(F)(F)c1ccccc1-c1nc(NCc2cccs2)c2ccccc2n1 | -22% | . | . | -7% | -3%
OCc1c[nH]c2ccccc12 | -30% | -28* | . | -13% | -13%[92.2 µM]
CCOC(=O)c1cccc(NC(=O)N2CC[C@@H](CC(=O)NCCN(C)C)[C@@H](CC)C2)c1 | -17%[87.6 µM] | 4 | i | 5%[87.6 µM] | .
O=C(CCCc1ccccc1)Nc1ccc(OC2CCNCC2)nc1 | 100% | 7 | 18µM* | 2% | .
Cc1cccc(NC(=O)c2cc(-c3ccc[nH]3)n[nH]2)c1 | 47% | -9 | ? | 6% | ?
FC(F)(F)c1ccccc1-c1nc(NCc2ccc(-c3ccc(Cl)c(Cl)c3)cc2)c2ccccc2n1 | . | . | . | . | -4%
Cc1cccc(-n2nc(-c3c(C)nc4scc(CC(=O)NC(C)C)n4c3=O)cc2C)c1 | -1% | 28 | ? | 6% | .
COc1ccccc1-c1ccc(C(=O)N2CCCC[C@H](N(C)C)C2)cc1 | -8% | -31* | ? | ? | 21%
COCCCNc1ccc2nnc(-c3ccccn3)n2n1 | 2%[87.6 µM] | -9 | ? | 10%[87.6 µM] | .
COc1ccc(-n2c(=O)c3c4c(sc3n(Cc3cc(=O)n5c(C)cccc5n3)c2=O)CCC4)c(OC)c1 | -9% | -39* | ? | ? | -10%
CCCNC(=O)c1ccccc1-c1ncc(-c2ccc(F)cc2)o1 | . | . | i | . | .
CC(CN(C)C)OC(=O)c1ccc2c(c1)OCO2 (configuration not stated) | . | . | i | . | .
CCOC(=O)c1ccc(NC(=O)CC2C(=O)N(c3ccccc3)C(=O)N2Cc2ccc(C)cc2)cc1 (configuration not stated) | ? | -40* | i | -18% | ?
CN1Cc2ccc(N3CCOCC3)nc2C(C)(C(=O)NCc2ccccc2)C1 (configuration not stated) | -30%[87.6 µM] | 63 | ? | -4%[87.6 µM] | .
CC(C)Oc1cccc(-c2nc(C(=O)Nc3ccc(F)cc3)cs2)c1 | 80% | 21 | ? | 6% | .
OC1(CN2CCCCC2)CCN(Cc2cnn(-c3ccccc3Cl)c2)C1 (configuration not stated) | 22% | -36* | ? | -7% | 8%
Clc1ccccc1-c1nc(-c2ccncc2)no1 | 193%[25.6 µM] | -25* | . | -14%[23.9 µM] | ?
O=C(C[C@H]1NC(=O)c2ccccc2NC1=O)Nc1nnc(Cc2ccccc2)s1 | 0% | 4 | i | 2% | .
COCc1ccc(C(=O)N[C@@H]2CCOC[C@H]2OCc2ccccc2)s1 | -3% | -9 | i | -3% | .
CCOC(=O)c1csc(Nc2ccc(Cl)cc2)n1 | . | -27* | . | -12% | ?
